From PubChem BioAssay
VDR inhibitor – Inhibitors of the vitamin D receptor (VDR): qHTS. Potency, µM, for inactives: max response, negative = inhibition, most hits filed as inhibitors. VDR-SRC2-3 peptide fluorescence polarization, 2 h. AID 504847, 2011. 0.93% of 400,000 active
Target sequence (P11473 whole entry, looked up): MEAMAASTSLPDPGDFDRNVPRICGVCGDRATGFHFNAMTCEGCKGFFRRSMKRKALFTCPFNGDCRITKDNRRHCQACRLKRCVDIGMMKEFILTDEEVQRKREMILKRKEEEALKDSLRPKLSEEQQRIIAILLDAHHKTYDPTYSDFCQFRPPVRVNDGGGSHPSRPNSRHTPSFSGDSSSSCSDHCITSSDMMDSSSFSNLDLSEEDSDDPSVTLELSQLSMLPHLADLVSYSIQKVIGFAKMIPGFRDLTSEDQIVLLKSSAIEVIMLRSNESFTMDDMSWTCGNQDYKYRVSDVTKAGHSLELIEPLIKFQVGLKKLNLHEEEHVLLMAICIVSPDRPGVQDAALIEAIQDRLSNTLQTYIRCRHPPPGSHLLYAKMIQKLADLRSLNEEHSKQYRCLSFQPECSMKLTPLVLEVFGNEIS
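Fluorescence polarization assay of small-molecule disruption of VDR binding to coregulator peptide SRC2-3. Compounds and controls pin-transferred, then read after 2 h incubation at ambient room temperature.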
TDP1 inh – qHTS Assay for Inhibitors of Tyrosyl-DNA Phosphodiesterase (TDP1); recombinant TDP1, AlphaScreen DNA substrate cleavage; 0.28% of 350,000 active; Tyrosyl-DNA phosphodiesterase 1 (Homo sapiens), Q9NUW8; Potency, µM (highest dose often 130 µM), without a hit: at the top dose activity change, negative = inhibition, actives largely listed as inhibitors; further: nearly all actives have a fitted effect of over 40% in size
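Compounds were preincubated with Tdp1 (1 nM final) for 15 min at room temperature before substrate (15 nM final) started a 5 min reaction; beads (10 ug/ml final) were then added for 10 min before AlphaScreen detection.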
PLK1 PBD inh – qHTS for Inhibitors of PLK1-PDB (polo-like kinase 1 - polo-box domain): Primary Screen. Serine/threonine-protein kinase PLK1 (Homo sapiens), P53350. Plk1 PBD binding of FITC phosphopeptide, fluorescence polarization. Potency, µM, inactives show max response, negative = inhibition, actives largely listed as inhibitors. 2.8% of 360,000 active. AID 720504, 2013; further: series mostly up to about 57 µM; nearly all actives have a fitted effect of over 65% in size
GCN5L2 inh – qHTS Assay for Inhibitors of GCN5L2; Histone acetyltransferase KAT2A (Homo sapiens), Q92830; GCN5L2 HAT assay, ThioGlo1 CoA-SH fluorescence; Potency, µM (top dose mostly 58.9 µM), for the others: top-dose activity change, negative = inhibition, usual class: inhibitors; 0.21% of 390,000 active; AID 504327, 2011
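GCN5L2 (20nM final) in 50mM HEPES, 0.1mM EDTA pH 7.5, 0.01% Tween-20 was preincubated 15 min at room temperature with compound, then given ThioGlo1 (50uM), H3(1-25) peptide (75uM) and acetyl-CoA (70uM); CoA-thiol fluorescence (Ex340/Em540) was read at 0 and 20 min.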
DT40 TDP1 no CPT – qHTS for Inhibitors of human tyrosyl-DNA phosphodiesterase 1 (TDP1): qHTS in cells in absence of CPT; DT40 Tdp1-/- hTDP1 cells, no CPT, ATP luminescence, 48 h; Potency, µM (doses to about 46.2 µM), inactives show top-dose activity change, negative = growth inhibition, hits mostly inhibitors; 15% of 420,000 active; AID 686978, 2013; further: nearly all actives have a fitted effect of over 55% in size
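Cells were dispensed at 400 per well, compounds added by pin tool, plates incubated ≥48 hr at 37 °C, then CellTiter-Glo added for 30 min at room temperature before luminescence reading. Line: DT40 Tdp1-/- complemented with hTDP1; camptothecin omitted.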
DT40 TDP1 CPT – qHTS for Inhibitors of human tyrosyl-DNA phosphodiesterase 1 (TDP1): qHTS in cells in presence of CPT. chicken DT40 Tdp1-/-;hTDP1 cells + 20 nM CPT, ATP luminescence, 48 h. Potency, µM (titrated, usually from 46.2 µM), for inactives: at the top dose activity change, negative = growth inhibition, actives largely listed as inhibitors. 12% of 420,000 active; further: nearly all actives have a fitted effect of over 55% in size
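Cell growth measured by CellTiter-Glo luminescence after a minimum 48 h, 37 C compound exposure with 20 nM CPT in Tdp1-knockout DT40 cells stably expressing hTDP1, seeded 400/well; qHTS titration format.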
* hit, by the source's call; u = inconclusive; x = no result shown; [ ] = dose if it differs, or a comment. Rows were chosen to be rich in hits. Some 18% of all compounds tested hit in one or more screens of this group. The call rests on the fitted dose curve; in most records, active means well fitted curve in the direction sought with a large enough effect; inconclusive means small, poorly fitted or top-dose-only effect, or another doubt; inactive means no such curve, though single readings can be large; an effect the other way counts as inactive or inconclusive. On the % scale 0 is the no-effect control and ±100 the full control effect; potency means the concentration at half of the fitted maximal effect.

SMILES	VDR inhibitor	TDP1 inh	PLK1 PBD inh	GCN5L2 inh	DT40 TDP1 no CPT	DT40 TDP1 CPT
CCCC12CN3CC(C)(CN(C1)C3c1cn(C)c3ccccc13)C2=O (stereo not drawn)	2%	7%	x	-10%	u	u
Cc1cc2c(s1)c1cnn(Cc3cccc(F)c3)c(=O)c1n2C	x	-10%	x	x	x	x
C=CCNC(=O)c1onc(CSc2ccc(Cl)cc2)c1C(=O)NCC=C	-12%	2%	-9%	5%	16µM*	u
C[C@H](CO)N1C[C@H](C)[C@@H](CN(C)Cc2ccc3c(c2)OCO3)Oc2c(NC(=O)C3CCCCC3)cccc2C1=O	-12%	5%	4%	-3%	23µM*	21µM*
Cn1c(SCc2c(F)cccc2Cl)nc2ccccc2c1=O	-2%	-12%	-12%	-3%	-27%	-25%
FC(F)(F)c1nnc2c(Sc3ccc(Cl)cc3)nc3ccccc3n12	-4%	-1%	-7%	-5%	1.8µM*	2.6µM*
CCn1c(=O)c(=O)n(CC)c2cc(N3CCCCC3)c(NC(=O)c3cccc(OC)c3)cc21	-5%	5%	x	-5%	-24%	-1%
CN(C(=O)c1cc2c(s1)-c1ccc(Cl)cc1SC2)c1cccc(C(F)(F)F)c1	11%	0%	x	-2%	16µM*	15µM*
CCOc1ccccc1NC(=O)C(OC(=O)c1ccccc1O)c1ccccc1 (stereo not drawn)	-12%	4%	-1%	14%	u	u
COc1ccc(C(OCC2CO2)c2ccc(OC)cc2)cc1 (stereo not drawn)	x	0%	x	-7%	x	x
CCOCCN(C(=O)c1ccccc1Cl)c1ccccc1	-8%	7%	5%	-1%	u	4%
COc1ccc(CCNC(=O)c2cc(=O)c3ccc(C)cc3o2)cc1OC	-3%	0%	-16%	10%	21µM*	u
Cc1c(C=O)c2ccccn2c1C(=O)c1ccc(Cl)c([N+](=O)[O-])c1	-20%	0%	-8%	0%	16µM*	u
O=C(N/N=C/c1cc([N+](=O)[O-])ccc1O)Nc1ccccc1	-12%	8%	-11%	-7%	u	u
COc1cc(C(=O)Oc2c(OC)cc(C(=S)N3CCOCC3)cc2OC)cc(OC)c1OC	-1%	x	-1%	-3%	0%	-2%
CCOc1ccc(CCNC(=O)CCc2nnc3ccc(N4CCOCC4)nn23)cc1	-7%	x	-7%	u	-14%	-24%
COc1cc2c(NC3CCN(C)CC3)nc(N3CCCN(C)CC3)nc2cc1OCCCCCN(C)C	x	x	x	x	14µM*	11µM*
COc1cccc(C2=CC(c3ccc(OC)c(OC)c3OC)n3nnnc3N2)c1 (stereo not drawn)	-9%	-5%	-5%	-12%	-22%	-22%
CC(NS(=O)(=O)c1cc(C(F)(F)F)ccc1Cl)C(=O)N(C)C1CCN(C)CC1 (stereo not drawn)	-6%	0%	0%	0%	0%	1%
Cc1[nH]c(-c2ccc(F)cc2)cc1C(=O)N1CCN(c2ccccc2)CC1	13%	x	-1%	-8%	u	u
O=C(C[n+]1ccc2ccccc2c1)c1ccccc1	2%	8%	-5%	-4%	-6%	4%
Cn1c(CSCc2ccc(F)cc2)nnc1SCC(=O)Nc1cccc(C(=O)O)c1	-9%	0%	-8%	3%	0%	-5%
O=S(=O)(NC1CCC(CNS(=O)(=O)c2c(F)cccc2F)CC1)c1ccc2c(c1)OCCO2 (stereo not drawn)	x	x	x	-1%	x	x
Cc1ccc(C)n1-c1nnc(N2CCCC(C(=O)NCc3ccc(F)cc3)C2)s1 (stereo not drawn)	7%	3%	x	-6%	8.2µM*	18µM*
COc1ccc(-c2ccc(C(=O)Nc3cccc(Oc4ccccc4)c3)c3occc23)c(C)c1	x	x	-2%	x	16µM*	23µM*
SMILES	VDR inhibitor	TDP1 inh	PLK1 PBD inh	GCN5L2 inh	DT40 TDP1 no CPT	DT40 TDP1 CPT
Cc1cc(C)cc(C(=O)NCC(c2ccc(N(C)C)cc2)N2CCCC2)c1 (stereo not drawn)	0%	4%	x	-5%	16µM*	15µM*
CN(C)c1cccc(/C=C(\C#N)c2ccccc2)c1	-15%	1%	-4%	-9%	2.3µM*	2.9µM*
O=C(O)CCCC(=O)N1CCN(C(c2ccccc2)c2ccccc2)CC1	-1%	3%	-2%	27%	-24%	-21%
COCCCNc1nc(NCc2ccccc2OC)c2cnn(C)c2n1	0%	-1%	x	13%	23µM*	u
Clc1cccc(Cc2c(-c3cccc(Cl)c3)nc3ccc(Br)cn23)c1	x	x	-10%	x	u	u
CC(C)CNC(=O)C(=O)Nc1c2c(nn1-c1ccc(Cl)cc1)CSC2	12%	10%	x	-8%	-24%	u
O=C(NCc1ccccc1)C1=C[C@@H](c2ccc(C(F)(F)F)cc2)C[C@@H](OCCCCO)O1	-16%	x	-8%	x	26µM*	u
CCOC(=O)c1c(NC(=O)Cc2cccs2)sc(C(=O)N2CCCCC2)c1C	-17%	7%	-1%	-5%	9.2µM*	u
CCN(CC)CCCNC(=S)N1CCN(c2nc(-c3ccccc3)cs2)CC1	-5%	8%	-8%	-2%	18µM*	u
CCOC(=O)c1cc2c(=Cc3ccc(N(C)C)cc3)c3ccccc3n2[n+]1C	u	x	13µM*	x	0.46µM*	0.58µM*
Cc1cccc(N2CCN(C(=O)Nc3cn(CC(C)C)c(=O)c4ccccc34)CC2)c1C	12%	6%	x	-7%	7.3µM*	8.2µM*
CCOC(=O)c1scc(-c2ccccc2)c1S(=O)(=O)N1CCN(c2ccc(Cl)cc2)CC1	7%	7%	x	-2%	13µM*	u
